Bioassay records from PubChem.
MPTP inh: permeability transition pore inhibition; isolated mouse mitochondria, Ca2+ swelling absorbance, 30 min; inhibition, % at 10 µM; 360,000 compounds, 1.4% hits; AID 602449;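 active = inhibition of 50% or more, scaled per plate between neutral and stimulator controls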;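 note: 0% = DMSO wells given calcium and 100% = 1 mM EGTA wells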
Beta apoptosis: beta cell apoptosis inhibition; INS-1E cytokine-induced death, ATP luminescence, 48 h; percent of positive-control rescue, neutral wells zero; AID 435005; 300,000 compounds, 0.8% hits; protection from apoptosis, % (no concentration beside the values);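 active = Every replicate reaches about 75%, or at least half do and their mean reaches it too, limit read from the data; inconclusive = At least half of replicates reach the limit but their mean does not; inactive = Under half of replicates reach the limit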;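 note: 0% = cytokine-treated negative control wells and 100% = positive control rescue; higher means more ATP so stronger rescue from cytokine killing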
Mdm2 MdmX PPI: inhibitors of human Mdm2/MdmX interaction; SaOS-2 split-luciferase Mdm2/MdmX complementation, luminescence; inhibition, % at 8 µM; 330,000 compounds, 3% hits;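 active = inhibition of at least 50% at 8 µM in the primary screen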
Target sequence (O15151 whole entry, looked up): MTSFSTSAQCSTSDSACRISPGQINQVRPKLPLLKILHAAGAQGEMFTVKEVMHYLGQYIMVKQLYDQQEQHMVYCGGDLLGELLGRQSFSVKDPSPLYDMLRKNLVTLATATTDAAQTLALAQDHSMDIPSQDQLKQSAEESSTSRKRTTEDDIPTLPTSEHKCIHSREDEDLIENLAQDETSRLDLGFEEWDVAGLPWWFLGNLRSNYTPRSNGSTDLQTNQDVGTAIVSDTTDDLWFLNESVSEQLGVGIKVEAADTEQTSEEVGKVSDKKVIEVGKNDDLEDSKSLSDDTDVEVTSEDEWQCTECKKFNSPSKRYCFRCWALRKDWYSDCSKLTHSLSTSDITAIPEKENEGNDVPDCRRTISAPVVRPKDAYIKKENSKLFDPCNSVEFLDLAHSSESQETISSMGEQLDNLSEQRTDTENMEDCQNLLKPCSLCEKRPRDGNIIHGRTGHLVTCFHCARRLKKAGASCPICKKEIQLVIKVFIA
Target sequence (Q00987 whole entry, looked up): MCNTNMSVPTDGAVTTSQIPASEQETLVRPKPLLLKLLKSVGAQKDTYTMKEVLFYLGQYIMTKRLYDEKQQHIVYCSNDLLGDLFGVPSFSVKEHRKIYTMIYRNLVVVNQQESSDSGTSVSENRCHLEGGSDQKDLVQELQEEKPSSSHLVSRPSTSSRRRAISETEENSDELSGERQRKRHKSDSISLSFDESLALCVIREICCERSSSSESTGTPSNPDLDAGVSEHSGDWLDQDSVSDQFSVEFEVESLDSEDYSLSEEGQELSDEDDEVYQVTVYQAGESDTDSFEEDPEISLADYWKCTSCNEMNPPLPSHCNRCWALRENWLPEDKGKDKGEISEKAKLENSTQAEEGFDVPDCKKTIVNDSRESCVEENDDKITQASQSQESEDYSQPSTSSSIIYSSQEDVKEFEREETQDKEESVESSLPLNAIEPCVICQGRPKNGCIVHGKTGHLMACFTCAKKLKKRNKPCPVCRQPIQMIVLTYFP
SKKanGAS inh: blocks kanamycin growth of S. pyogenes SKKanGAS strain; BacTiter-Glo, 6 h; inhibition, % at 7.5 µM; 300,000 compounds, 1.3% hits; AID 1662;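 active = mean replicate score, as percent of positive control median, at least 50; inconclusive = mean below 50 but one replicate at or above 50; inactive = mean and every replicate below 50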;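 note: strain carries kanamycin resistance gene driven by streptokinase promoter and grows in 40 µg/ml kanamycin; loss of luminescence reflects streptokinase promoter inhibition or plain growth inhibition; 0% = median of DMSO wells and 100% = positive control at its reference dose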
Calb FLC: C. albicans growth modulation with fluconazole. C. albicans CaCi-2 (fluconazole-resistant clinical isolate) + fluconazole, Alamar Blue growth, 48 h. growth inhibition, % (no concentration beside the values). 300,000 compounds, 0.57% hits. AID 1979;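 active = growth inhibition above about 58% in most replicates, limit read from the data, passing the limit was not always enough; inconclusive = exactly half the replicates above a set limit; inactive = most replicates below a set limit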;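 note: all wells also contain fluconazole at 8 µg/ml as a sub-toxic cotreatment; 0% = median of DMSO wells and 100% = median of geldanamycin control wells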
CSC inhib: cancer stem cell inhibition; inhibition, % at 7.5 µM; cancer stem cell-like cells viability, luminescence; 300,000 compounds, 1.1% hits; AID 2717; in the data active = inhibition above about 75%; inconclusive = no clear call, values can overlap the other calls; tested in HMLE shEcad cells
Mdm2-MdmX conf: confirmation of human Mdm2/MdmX interaction inhibitors; inhibition, % at 8 µM; 10,000 compounds, 55% hits; shares compounds with Mdm2 MdmX PPI; Mdm2-MdmX binding, luminescent assay; in the data active = inhibition above about 40%
Full FLuc ctr: inhibits full-length luciferase, flagging false Mdm2/MdmX hits; SaOS-2 full-length luciferase counterscreen, luminescence; inhibition, % at 8 µM; shares compounds with Mdm2 MdmX PPI; 6,200 compounds, 77% hits;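 active = mean inhibition at 8 µM reaching about 37%, which flags the compound as non-specific, limit read from the data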;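 note: p53-null SaOS-2 cells with luciferase driven by a doxycycline-inducible promoter; compound on cells about two nights before reading with doxycycline added after day one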
* = called active by the depositor; u = inconclusive; x = not tested or not shown. Most compounds without a hit are left out; they make up all but 5.4% or so of the library.

SMILES | MPTP inh | Beta apoptosis | Mdm2 MdmX PPI | SKKanGAS inh | Calb FLC | CSC inhib | Mdm2-MdmX conf | Full FLuc ctr
C=CCn1c(SCc2c(C)noc2C)nc2sc(C)c(C)c2c1=O | 1 | 14 | 56* | 38 | -20 | 59 | 60* | 49*
CCOc1ccc(-n2cc(-c3ccccc3)c3c(N4CCOCC4)ncnc32)cc1 | -1 | 14 | 74* | 28 | -6 | 104* | 65* | 83*
COc1cccc(/C=N/NC(=O)CNC(=O)CCc2ccccc2)c1O | 1 | 0 | 31 | 16 | -4 | 44 | x | x
COc1ccc(C(=O)Nc2cccc(NC(=O)c3ccc(OC)c(OC)c3)n2)cc1OC | 1 | 14 | 55* | 1 | -8 | 20 | 49* | 89*
Cc1nc(NC(=O)/C=C/c2ccccc2)n[nH]1 | 0 | -37 | 56* | 0 | -2 | 45 | 40* | 33
O=C(CN1C(=O)c2ccccc2C1=O)NC1CCCCCC1 | 0 | 0 | 8 | 0 | 4 | x | x | x
Nc1cc2ccncc2c2ccccc12 | 0 | 4 | 84* | 14 | x | -12 | 84* | 50*
Cc1cnc(NC(=O)CCCc2nc3ccccc3s2)s1 | -4 | 13 | 90* | -9 | 28 | 6 | 59* | 54*
O=C(CCNC(=O)c1ccc([N+](=O)[O-])cc1)Nc1nccs1 | 0 | 0 | -4 | -5 | 0 | -12 | x | x
CCC(C)NC(=O)c1ccc(NC(=O)C2CCCO2)cc1 (stereo unspecified) | -1 | 1 | -4 | 1 | -1 | 19 | x | x
COC(=O)c1sc2nc(SCc3cccc(F)c3)n(N)c(=O)c2c1C | 2 | -7 | 7 | 7 | 0 | -4 | x | x
O=C(COC(=O)c1c2c(nc3ccccc13)/C(=C/c1cccc([N+](=O)[O-])c1)CCC2)NC1CCS(=O)(=O)C1 (stereo unspecified) | 2 | 11 | 71* | 17 | -3 | 67 | 31 | x
N#CCC(=O)Nc1ccc(C(=O)Nc2ccc3c(c2)OCO3)cc1 | 0 | -3 | -10 | x | x | x | x | x
CC(=O)c1cccc(OCc2cc(C(=O)N3CCC(N4CCCCC4)CC3)no2)c1 | 1 | -9 | 5 | 0 | 2 | -16 | x | x
CN1Cc2cc(C(=O)c3cc(Cl)cc(CSc4ncccn4)c3O)cnc2NC1=O | x | 23 | 59* | 50* | -7 | 68 | 73* | 89*
CCOc1ccc(-n2c(SCC(=O)Nc3nccs3)nc3c(c2=O)SCC3)cc1 | -2 | 17 | 59* | 2 | -5 | 12 | 17 | x
Cc1c(NS(=O)(=O)c2ccc([N+](=O)[O-])cc2)c(=O)n(-c2ccccc2)n1C | 0 | 5 | -5 | 0 | -6 | -10 | x | x
CN(Cc1ccccc1)S(=O)(=O)c1ccc(NC(=S)NC(=O)C2CCCC2)cc1 | 15 | 7 | 56* | 10 | u | 66 | 58* | 61*
Cc1[nH]c2ccccc2c1/C=N/NC(N)=S | 2 | -7 | 11 | 20 | 1 | 2 | x | x
COc1ccc(S(=O)(=O)N2c3cc(C)ccc3OCC2C(C)(C)C)cc1 (stereo unspecified) | 2 | 4 | 56* | 34 | 3 | 47 | 61* | 63*
COc1cccc(-c2cc(C(F)(F)F)n3ncc(C(=O)N4CCc5ccccc5C4)c3n2)c1 | -2 | 0 | 17 | x | 0 | 11 | x | x
Brc1ccc(OCCCCN2CCCCC2)cc1 | 0 | 0 | 17 | -4 | 1 | 31 | x | x
Cc1ccc(NCc2ccc(O)c3ncccc23)cc1C | 4 | 4 | 78* | 7 | 65* | -6 | 64* | 48*
Nc1cc(C(=O)O)ccc1Nc1ccccc1 | 0 | 4 | 2 | 17 | u | -1 | x | x
COC(=O)C1CCN(C(=O)Cc2c(OC)ccc3cc(Br)ccc23)CC1 | 1 | -2 | -1 | 5 | 5 | -15 | x | x
SMILES | MPTP inh | Beta apoptosis | Mdm2 MdmX PPI | SKKanGAS inh | Calb FLC | CSC inhib | Mdm2-MdmX conf | Full FLuc ctr
COC(=O)c1ccc(CSc2nnc(Nc3ccccc3OC)s2)o1 | x | -4 | 62* | -6 | -5 | 33 | 57* | 84*
COc1ccc(NC(=O)c2cc3c(CO)cnc(C)c3oc2=Nc2cccc(F)c2)c(OC)c1 | 2 | 7 | 72* | 9 | 3 | 17 | 74* | 28
O=C(NC(=O)c1ccc(C(F)(F)F)cc1)Nc1ccc(-c2cnco2)cc1 | 0 | 8 | 56* | -4 | -4 | 2 | 8 | x
C/C=N\NC(=O)COc1cc(C)ccc1C | -2 | x | 28 | -1 | -5 | 1 | x | x
CC(=O)N1CCN(C(=O)COC(=O)COc2c(C)cc(C)cc2C)CC1 | -3 | -2 | 13 | x | x | x | x | x
O=C(CCl)N(c1ccccc1)C1CCS(=O)(=O)C1 (stereo unspecified) | 1 | -4 | 99* | -3 | -4 | 52 | 93* | 55*
COc1ccccc1NS(=O)(=O)c1cc([N+](=O)[O-])ccc1N/N=C/c1c[nH]c2ccccc12 | 3 | 5 | 72* | 38 | 0 | 68 | 25 | x
COc1cc(-c2ccc3oc(-c4cccc(C)c4)c(C#CC4(O)CCCCC4)c3c2)cc(OC)c1OC | 0 | -1 | 56* | x | x | 81* | 11 | x
CCn1c2ccccc2c2cc(/C=N/NC(=O)c3ccc(O)cc3)ccc21 | -3 | 9 | -4 | 19 | 7 | 6 | x | x
Cc1ccn2c(Nc3ccc4c(c3)OCO4)c(-c3ccccn3)nc2c1 | 3 | 0 | 79* | 97* | -23 | 1 | 69* | 37*
CC(C)(C)c1ccc(CC(=O)N2CCC2(C)C(=O)NS(=O)(=O)c2ccc(C#N)cc2)cc1 (stereo unspecified) | 2 | x | x | x | x | x | x | x
CC(C)NC(=O)COC(=O)c1ccc(Cl)c(S(N)(=O)=O)c1 | -6 | 2 | 18 | -7 | -5 | -11 | x | x
COc1ccc(N(Cc2cc3ccccc3[nH]c2=O)S(=O)(=O)c2ccc(OC)cc2)cc1 | 0 | -5 | 35 | -1 | 4 | 47 | x | x
CC(=O)Oc1c(-c2ccc(Br)o2)oc2ccccc2c1=O | 3 | 2 | 93* | 86* | 85* | 21 | 41* | 30
CNCc1ccccc1Sc1cc(O)ccc1O | 2 | -2 | 91* | x | x | x | 19 | x
